High-throughput results from PubChem BioAssay.
BoNT-F LC inh – BoNT/F light chain protease inhibitors, primary screen, biochemical, flow cytometry, MLPCN library | Botulinum neurotoxin type F light chain protease (Clostridium botulinum) | Multiplex microsphere protease cleavage assay | inhibition, % at 10 µM | AID 588497, 2011 | hit rate 0.22% among 360,000; in the data active means inhibition above about 35%, passing the limit was not always enough; inconclusive means no clear call, values can overlap the other calls; further: plate controls were buffer without enzyme for full effect and enzyme alone for no effect
SSB-PriA inh – inhibitors of Klebsiella pneumoniae PriA binding to SSB C-terminal tail, primary screen, biochemical, AlphaScreen; hit rate 0.6% among 430,000; AlphaScreen SSBct-PriA binding, biotinylated peptide; inhibition, % at 33 µM; in the data active means inhibition mostly above about 37%, no sharp cut-off; inactive means mostly below about 20%;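 further: plate controls were negative control peptide for no effect and reference peptide for full effect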
Bead autofluor – flagged as autofluorescent in microsphere protease counterscreen; compound autofluorescence counterscreen, microsphere flow cytometry; active compounds read high; fluorescence intensity (test concentration not listed); hit rate 3.1% among 360,000; AID 624483; in the data active means fluorescence intensity above about 16000; inconclusive means no clear call, values can overlap the other calls
BoNT A protease – BoNT/A light chain protease inhibitors, primary screen, biochemical, flow cytometry, MLPCN library; multiplex microsphere protease substrate cleavage; inhibition, % at 10 µM; hit rate 0.17% among 360,000; AID 588499, 2011; further: plate controls were buffer without enzyme for full effect and enzyme alone for no effect
Anthrax LF prot – Bacillus anthracis LF protease inhibitors, primary screen, biochemical, multiplex microsphere, MLPCN library; Lethal factor (Bacillus anthracis), P15917; inhibition, % at 10 µM; multiplex microsphere protease cleavage assay; hit rate 0.12% among 360,000; AID 588501, 2011; further: plate controls were buffer without enzyme for full effect and enzyme alone for no effect
Target sequence (P15917 whole entry, looked up): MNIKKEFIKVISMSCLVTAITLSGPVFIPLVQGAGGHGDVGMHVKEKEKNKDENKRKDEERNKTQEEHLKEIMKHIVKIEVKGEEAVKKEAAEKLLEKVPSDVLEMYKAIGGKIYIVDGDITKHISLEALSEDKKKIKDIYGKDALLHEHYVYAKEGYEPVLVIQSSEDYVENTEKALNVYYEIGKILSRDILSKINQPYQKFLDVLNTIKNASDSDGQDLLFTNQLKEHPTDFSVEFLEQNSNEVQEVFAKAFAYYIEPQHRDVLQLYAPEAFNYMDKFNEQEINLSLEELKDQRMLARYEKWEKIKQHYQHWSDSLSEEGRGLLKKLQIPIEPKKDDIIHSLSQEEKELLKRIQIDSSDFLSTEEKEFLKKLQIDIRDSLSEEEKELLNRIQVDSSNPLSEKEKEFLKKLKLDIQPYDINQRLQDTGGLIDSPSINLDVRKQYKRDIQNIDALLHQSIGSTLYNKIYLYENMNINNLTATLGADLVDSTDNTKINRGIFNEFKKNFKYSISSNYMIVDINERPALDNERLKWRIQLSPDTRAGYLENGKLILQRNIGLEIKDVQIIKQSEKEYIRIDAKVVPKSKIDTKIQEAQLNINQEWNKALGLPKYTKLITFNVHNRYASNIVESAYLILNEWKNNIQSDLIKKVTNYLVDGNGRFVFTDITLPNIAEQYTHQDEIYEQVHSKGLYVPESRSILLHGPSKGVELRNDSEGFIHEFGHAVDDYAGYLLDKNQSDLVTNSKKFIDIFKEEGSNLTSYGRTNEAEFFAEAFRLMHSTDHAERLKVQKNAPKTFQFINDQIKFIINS
MazEF act – activators of E. coli MazEF toxin-antitoxin RNase, primary screen, biochemical, fluorescence, uHTS; Endoribonuclease toxin MazF (Escherichia coli (strain K12)), P0AE70; FAM/BHQ RNA-DNA oligo cleavage fluorescence, 5 h; activation, % at 20 µM; hit rate 0.32% among 350,000; AID 504720, 2011; in the data active means activation above about 50%
BoNTA LC inh 1 – BoNT/A light chain protease inhibitors, confirmation, biochemical, flow cytometry, cherry pick 1. shares compounds with BoNT-F LC inh. multiplex microsphere protease assay. inhibition, % at 10 µM. hit rate 3% among 720. AID 602139, 2011; in the data active means inhibition above about 32%
BoNT-F LC CP1 – BoNT/F light chain protease inhibitors, confirmation, biochemical, flow cytometry, cherry pick 1; shares compounds with BoNT-F LC inh; multiplex microsphere protease cleavage assay; inhibition, % at 10 µM; 720 tested, under 10 active; AID 602140, 2011; call rule not given here
LF protease CP1 – Bacillus anthracis LF protease inhibitors, confirmation, biochemical, multiplex microsphere, cherry pick 1 | multiplex microsphere protease cleavage assay | inhibition, % at 10 µM | 720 tested, under 10 active | shares compounds with BoNT-F LC inh; call rule not given here
An asterisk follows results filed as active; u = inconclusive; x = not tested or not shown; + = active, no number; ! = not confirmed by another sample. The list is not random: actives were taken first. Their share in the collection is about 3.3%. Unless noted, no stated cut-off is given here; in the data, active means inhibition above about 30%; inconclusive means no clear call, values can overlap the other calls; inactive means below that.

SMILES	BoNT-F LC inh	SSB-PriA inh	Bead autofluor	BoNT A protease	Anthrax LF prot	MazEF act	BoNTA LC inh 1	BoNT-F LC CP1	LF protease CP1
COc1cc(OC)cc(C(=O)NCC2CCN(Cc3cccs3)CC2)c1	x	-13	x	x	x	x	x	x	x
COC(=O)c1ccc(C(=O)N(Cc2ccco2)c2nc3c(SC)cccc3s2)cc1	x	-6	x	x	x	x	x	x	x
O=C(CSc1nnc2ccc3ccccc3n12)c1ccc2c(c1)OCCO2	x	-11	x	x	x	x	x	x	x
O=c1c2ccccc2nnn1-c1ccc(Br)cc1	41*	-4	4468	-8	14	0	0	0	-1
c1ncn(CC2CCNCC2)n1	x	-5	x	x	x	x	x	x	x
O=C(Nc1nnc2n1CCS2)c1ccc2c(c1)OCO2	x	-3	x	x	x	x	x	x	x
Cc1ccccc1CSc1n[nH]c(=O)c2cc(-c3cccs3)nn12	x	-8	x	x	x	x	x	x	x
Cn1c(=O)c2c(nc(CN3CCCCC3)n2CCc2ccccc2)n(C)c1=O	7	-8	2121	0	-2	8	x	x	x
Cc1cc2cc(CNC(=O)COc3ccccc3)ccc2n1C	-72	24	2787	69*	-26	-5	6	-15	2
Cn1nc(-c2ccc(F)cc2)cc1C(=O)NCCn1ccc(-c2cccs2)n1	x	-12	x	x	x	x	x	x	x
Cc1ccccc1Oc1ccc(S(=O)(=O)N2CCCC2)cc1	x	-26	x	x	x	x	x	x	x
Cc1cc2cc(CNC(=O)c3ccc4c(c3)OCO4)ccc2n1C	-86	39*!	1744	65*	-50	13	7	-11	3
CCCNC(=O)c1csc2c1CCCCC2	9	-10	4595	1	2	9	x	x	x
Nc1nc(-c2ccccn2)nc(N)c1Cc1c(F)cccc1Cl	1	35	4380	-4	-2	2	x	x	x
CCc1ccc(OCCCC(=O)Nc2ccc(N3CCCCC3)cc2)cc1	40*	-6	5583	-4	-7	9	-2	4	-4
COC(=O)c1c(NC(=O)/C(C#N)=C/c2ccco2)sc(C)c1C	x	-4	x	x	x	x	x	x	x
NC(=O)c1ccc(Br)c(S(=O)(=O)N2CCCCC2)c1	42*	-13	8468	35*	-17	4	0	0	-3
COc1cccc(-c2noc(CSc3nc4ccccc4c(=O)n3-c3ccc(F)cc3)n2)c1OC	x	5	x	x	x	x	x	x	x
Cc1cc(C)n(CC(O)Cn2c(C)c(C)c3ccccc32)n1 (centres undefined)	35*	-3	4825	4	7	2	0	-2	4
CC(O)(CNS(=O)(=O)c1ccc2c(c1)CCO2)c1cc2ccccc2o1 (centres undefined)	x	-15	x	x	x	x	x	x	x
Cc1cc(C(=O)Nc2ccc(S(=O)(=O)Nc3onc(C)c3C)cc2)c(C)o1	42*	-3	10628	30*	-21	-2	0	0	-1
O=C(c1ccccc1)N1CCN(Cc2cccc(Oc3ccccc3)c2)CC1	38*	-11	2577	4	0	-2	-1	-2	1
CCC(C)(C)n1nnnc1C(c1cc2ccc(OC)cc2[nH]c1=O)N1CCCCC1 (centres undefined)	3	-11	10987	2	-6	-9	-2	0	-5
O=C(O)CCc1nnc(N/N=C\c2ccc([N+](=O)[O-])cc2)[nH]c1=O	x	-14	x	x	x	x	x	x	x
CCOc1ccc(C(=O)NNC(=O)c2ccc(=O)n(Cc3ccccc3)c2)cc1OCC	x	-8	x	x	x	x	x	x	x
SMILES	BoNT-F LC inh	SSB-PriA inh	Bead autofluor	BoNT A protease	Anthrax LF prot	MazEF act	BoNTA LC inh 1	BoNT-F LC CP1	LF protease CP1
O=C(CCNC(=O)c1ccccc1)NCCc1ccc(Cl)cc1	-9	-1	3849	1	38*	0	-1	-7	-1
COc1ccc(C(=O)Nc2ccccc2C(=O)NCCCn2ccnc2)cc1	0	-14	2182	0	-1	-2	x	x	x
Cc1ccc2nc3c(cc2c1)c(NC(=O)C(C)(C)C)nn3CC(C)C	15	-19	2974	2	49*	-10	1	2	0
Clc1ccc(/C=C/c2ncc[nH]2)c(Cl)c1	40*	11	3685	5	-8	-3	0	-6	-1
CCc1ccc(-c2cc(C(F)(F)F)n3nc(C(=O)Nc4c(C)nn(Cc5ccc(F)cc5)c4C)cc3n2)s1	16	-14	8750	33*	26	-14	2	-6	2
O=S(=O)(c1ccc(Cl)s1)N1CCN(c2cc(-n3cncn3)ncn2)CC1	x	-7	x	x	x	x	x	x	x
COc1ccc(Cl)cc1C(=O)NCC(c1cccs1)N1CCc2ccccc21 (centres undefined)	x	-26	x	x	x	x	x	x	x
COc1ccccc1-n1c(=O)[nH]c2c(C(N)=O)nc(C3CCCCC3)nc21	-3	-7	4703	-1	-10	9	x	x	x
CSCc1csc(NC(=O)COc2ccc3ccccc3c2)n1	x	6	x	x	x	x	x	x	x
OCc1ccc(O)c2ncccc12	-5	80*	2892	-1	-7	6	x	x	x
CC(C)Cc1nnc(NS(=O)(=O)c2ccccc2)s1	-4	x	3733	0	0	-4	x	x	x
CCc1ccc(Nc2nc3ccccc3c(=O)s2)cc1	76*	-3	5006	8	33*	11	0	-3	-1
S=C(Nc1ccc2nc(-c3ccccn3)c(-c3ccccn3)nc2c1)N1CCCCC1	8	-10	2750	33*	9	-53	3	-3	0
CS(=O)(=O)Nc1ccccc1C(=O)Nc1cccc(Cl)c1	53*	-7	5367	u	8	-6	0	-1	3
Cc1ccc(C)c(Nc2nc(-c3ccncc3)nc3ccccc23)c1	42*	-6	3520	0	-2	19	-2	0	-3
N#Cc1nc(-c2ccccc2F)oc1NCCc1ccccc1	42*	33	10751	u	2	3	-3	-2	-4
CCn1cc(C(=O)NCc2ccccc2Cl)cn1	40*	-8	2098	4	2	-2	1	3	1
